Rows were chosen to be rich in hits. Some 5.2% of all compounds tested hit in one or more screens of this group.
esBAF inh: blocks esBAF chromatin remodeling in mouse ES cells; Bmi1-luciferase knock-in reporter, 24 h; 100% = twice the neutral-well signal; reporter increase, % at 12.5 µM; 350,000 compounds, 2% hits; in the data active = activation above about 40%; inconclusive = no clear call, values can overlap the other calls;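 note: a rise in the Bmi1 reporter signal indicates esBAF inhibition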
SKN-1 block: inhibitors of C. elegans SKN-1. C. elegans VP596 Pgst-4::GFP/RFP ratio, acrylamide-induced, 24 h. inhibition, % at 21.8 µM. 360,000 compounds, 0.49% hits. AID 624304;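 active = interference check ratio from 0.5 to 1.5 plus GFP to RFP signal ratio inhibition reaching or exceeding a fixed threshold, cut at about 30% in these data, passing the limit was not always enough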
Vif inh: HIV Vif inhibition. inhibition, % at 7.49 µM. 340,000 compounds, 0.35% hits. HEK293T cells, Vif self-association by quenched fluorescence, imaging, 24 h; in the data active = inhibition above about 50%, passing the limit was not always enough; inconclusive = no clear call, values can overlap the other calls; inactive = below about 31%
GRIN3A LBD mod: modulators (binders) of human NR3A ligand-binding domain | NR3A LBD differential scanning fluorimetry, Tm shift; 0% = protein alone, 100% = glycine-bound protein | Tm shift relative to glycine control, % at 25 µM | 340,000 compounds, 2.5% hits;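 active = melting temperature shift of at least 10% of the positive control shift, at one fixed dose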
NadD block: inhibitors of Staphylococcus aureus NadD. purified NadD enzyme, colorimetric absorbance read-out. inhibition, % at 20 µM. 360,000 compounds, 0.78% hits; in the data active = inhibition above about 26%
SMARCA2 act: increases SMARCA2 function in MMTV reporter cells; AID 652017; 370,000 compounds, 1% hits; activation, % at 9.1 µM; MG213 cells, MMTV-luciferase reporter, dexamethasone, overnight; in the data active = activation above about 7.8%
SMARCA2 act conf: confirmation of SMARCA2 (BRM) function activators; shares compounds with SMARCA2 act; activation, % at 9.1 µM; MG213 cells, MMTV-luciferase with dexamethasone, luminescence, overnight; MG213 cells expressing E1A, Rb sequestered; DMSO wells 0%, reference activator 100%; 3,500 compounds, 30% hits;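 active = activation above its plate's cutoff, the mean activation of tested wells plus 3 SD, cut at about 7.9% in these data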
VP16 Luc act: activates GAL4-VP16 luciferase, flagging SMARCA2 activator hits | shares compounds with SMARCA2 act | HEK293 GAL4-VP16 pG5luc reporter, luciferase luminescence; scaled: DMSO wells 0%, SAHA wells 100% | activation, % at 9.1 µM | 3,500 compounds, 41% hits | AID 686939;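 active = activation above the solvent-only control well mean plus 3 SD, averaged across control plates, cut at about 5.2% in these data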
Hits are given with their value; i = inactive; ? = inconclusive; nt = no result shown.

SMILES | esBAF inh | SKN-1 block | Vif inh | GRIN3A LBD mod | NadD block | SMARCA2 act | SMARCA2 act conf | VP16 Luc act
O=C(CS(=O)(=O)c1ccccc1)N1CCc2ccccc21 | nt | i | nt | i | i | 10.1 | 8.5 | 9.8
O=C(COC(=O)c1ccccc1C(=O)c1ccc(Cl)c([N+](=O)[O-])c1)NC1CCCCCC1 | i | i | i | i | i | 9.4 | i | i
COc1ccccc1/C=C/c1nc2ccccc2c(=O)o1 | i | i | i | i | i | 10.4 | i | 11.8
COc1ccc(OC)c2sc(NC(=O)c3ccc(Cl)s3)nc12 | i | i | i | i | i | i | nt | nt
CCN(CC)S(=O)(=O)c1ccc(C(=O)NNC(=O)c2cccs2)cc1 | nt | i | i | i | i | 10.8 | i | i
CN(CCC#N)C(=O)COC(=O)c1ccccc1C(=O)c1ccc(Cl)c([N+](=O)[O-])c1 | nt | i | i | i | i | 9.5 | i | i
O=C(Nc1cccc(Cl)c1)N1C[C@@H]2[C@H](c3ccccc31)[C@@H](CO)N2C(=O)C1CC1 | i | nt | nt | nt | nt | nt | nt | nt
CCn1c(=O)c([N+](=O)[O-])c(NCCc2ccccc2)c2ccccc21 | nt | i | i | i | i | nt | nt | nt
CC1(C(=O)Nc2nc3ccccc3s2)CC1(Br)Br (centres undefined) | ? | i | i | i | i | 9.0 | i | 5.2
CN(C)c1ccc(N=Nc2cccc3ccoc23)cc1 | ? | i | i | 22 | i | 9.8 | i | 11
O=C(NCCN1CCCCC1)[C@@H]1[C@@H](CO)[C@@H]2Cn3c(cccc3=O)[C@@H]2N1C(=O)C1CC1 | i | nt | nt | nt | nt | nt | nt | nt
COc1ccc(/C=N\NC(=O)c2cccc(Br)c2)c(OC)c1 | nt | i | i | i | i | i | nt | nt
Cc1ccc(S(=O)(=O)N(C)C[C@H]2Oc3ccc(NC(=O)Cn4cnnn4)cc3CC(=O)N([C@H](C)CO)C[C@H]2C)cc1 | i | nt | nt | nt | nt | nt | nt | nt
NNC(=O)c1ccc(Cn2cc(Br)cn2)o1 | nt | i | i | i | i | 8.1 | i | i
COc1nccnc1NS(=O)(=O)c1ccc(N=Cc2c(C)[nH]n(-c3ccccc3)c2=O)cc1 | i | i | i | i | i | i | nt | nt
Cc1ccc(C(=O)c2sc3nc4c(cc3c2N)CCC4)cc1 | nt | i | i | i | i | 9.1 | 8.4 | 8.3
O=C(c1ccco1)N1CCN(Cc2ccc(F)cc2)CC1 | i | i | i | i | i | i | nt | nt
CC(=O)Nc1ccc2nc(NC(=O)c3cccnc3)sc2c1 | nt | i | i | i | i | 10.9 | 10.3 | i
COc1cc(C(=O)NCC(=O)NCCCSc2ccccc2)cc(OC)c1OC | i | i | i | i | i | 8.0 | i | i
CCOC(=O)CNC(=S)N1CCn2c(nc3ccccc32)C1 | nt | i | i | i | i | 9.8 | i | i
CC(C)CCSc1nc(N2CCOCC2)c2c(c1C#N)CC(C)(C)OC2 | i | i | i | i | i | i | nt | nt
CCCNC(=O)N(C)C[C@@H]1Oc2ncc(-c3ccccc3)cc2C(=O)N([C@@H](C)CO)C[C@@H]1C | i | nt | nt | nt | nt | nt | nt | nt
COc1ccccc1CNC(=O)C[C@H]1C[C@H]2c3cc(NC(=O)CN(C)C)ccc3O[C@H]2[C@@H](CO)O1 | i | nt | nt | nt | nt | nt | nt | nt
Cc1ccc(O)c(C2=Nc3ccccc3N=C(c3cccc([N+](=O)[O-])c3)C2)c1 | nt | i | nt | i | i | 8.7 | i | i
Cc1ccc(SCc2cc(-c3ccc(Cl)cc3)no2)cc1 | nt | i | i | i | i | i | nt | nt
SMILES | esBAF inh | SKN-1 block | Vif inh | GRIN3A LBD mod | NadD block | SMARCA2 act | SMARCA2 act conf | VP16 Luc act
CCC(=O)N(C)C[C@H]1Oc2ncc(-c3ccccc3F)cc2C(=O)N([C@H](C)CO)C[C@H]1C | i | nt | nt | nt | nt | nt | nt | nt
COc1ccc2c(c1)oc(=O)c1cc(OC)ccc12 | 78.9 | i | i | i | i | 9.1 | 19.8 | 6.5
COc1ccc(C[C@H](C)NC[C@@H](O)c2ccc(O)c(NC=O)c2)cc1 | i | i | i | i | i | 13.5 | 11.5 | 14.6
C[C@H]1CN([C@@H](C)CO)C(=O)c2cccc(NS(C)(=O)=O)c2O[C@H]1CN(C)S(=O)(=O)c1cccs1 | i | nt | nt | nt | nt | nt | nt | nt
Cc1cccc(NC(=S)NC(=O)C2CC2)c1 | i | i | i | nt | i | nt | nt | nt
O=C(NC1CCCCCC1)C1CCN(S(=O)(=O)N2CCC3(CC2)OCCO3)CC1 | i | i | i | i | i | 9.9 | i | i
O=C(C[C@@H]1CC[C@H]2[C@@H](COC[C@H](O)CN2C(=O)Nc2cc(Cl)cc(Cl)c2)O1)NCC1CC1 | i | nt | nt | nt | nt | nt | nt | nt
C=CCNc1nc(NCc2ccc(N(C)C)cc2)c2sc(-c3ccccc3)cc2n1 | ? | i | i | nt | i | 10 | 11 | 11
COCCCNC(=O)c1ccc2nc(Cc3ccc(OC)cc3)oc2c1 | 71 | i | i | i | i | 11 | i | 9.3
CN(C)CC(=O)N[C@@H]1CC[C@H](CCNC(=O)C2CCCC2)O[C@H]1CO | i | nt | nt | nt | nt | nt | nt | nt
COc1ccc(-c2csc(NCc3ccco3)n2)cc1 | i | i | i | i | i | 9.2 | 9.5 | 12.8
O=S(=O)(c1cccc(F)c1)N1CC[C@@H]2[C@@H](CO)Nc3ccc(C#Cc4cccc(F)c4)cc3[C@@H]21 | i | nt | nt | nt | nt | nt | nt | nt
COc1cccc(CN(C)C[C@H]2OCc3cn(nn3)CCCC(=O)N([C@@H](C)CO)C[C@H]2C)c1 | i | nt | nt | nt | nt | nt | nt | nt
CC(C)NC(=O)N(C)C[C@@H]1Oc2ccc(NS(=O)(=O)c3ccc(F)cc3)cc2CC(=O)N([C@H](C)CO)C[C@H]1C | i | nt | nt | nt | nt | nt | nt | nt
Cc1cc(C)n(C(=O)c2ccc(C)o2)n1 | nt | i | i | i | i | 8.7 | i | i
O=C(Nc1ccc(F)cc1)N[C@H]1CC[C@@H](CCNS(=O)(=O)c2ccccc2F)O[C@H]1CO | i | nt | nt | nt | nt | nt | nt | nt
CCCn1nc(C(=O)N2CCN(c3ccccn3)CC2)c2ccccc2c1=O | i | i | i | i | i | 8.1 | i | i
Cc1noc(C)c1NC(=O)Nc1ccc2c(c1)C(=O)N(C)[C@@H]1CC[C@H](CC(=O)N[C@H]3CCN(Cc4ccccc4)C3)O[C@@H]1CO2 | i | nt | nt | nt | nt | nt | nt | nt
O=C1/C(=C/c2cccs2)COc2ccccc21 | nt | i | i | i | i | i | nt | nt
CC=Cc1ccc2n(c1=O)C[C@H]1[C@H](CO)[C@@H](C(=O)NCC3CCCCC3)[C@@H]2N1C(C)=O (mixture of isomers) | i | nt | nt | nt | nt | nt | nt | nt
Cc1noc(C)c1S(=O)(=O)Nc1ccc2c(c1)CC(=O)N([C@H](C)CO)C[C@H](C)[C@@H](CN(C)C(=O)Nc1ccc(F)cc1)O2 | i | nt | nt | nt | nt | nt | nt | nt
CCCCN(CC)CCCNC(=O)c1cc2c(=O)n(CC)c3ccccc3c2s1 | i | i | i | nt | i | 14 | i | 8.1
O=C(C[C@H]1CC[C@H]2[C@@H](COC[C@@H](O)CN2C(=O)c2ccccc2)O1)N1CCOCC1 | i | nt | nt | nt | nt | nt | nt | nt
CCN(CC)CCNC(=O)c1cc2c(=O)n(C)c3ccccc3c2s1 | i | i | i | i | i | 14 | 14 | i
Cc1ccccc1COc1cccc(/C=N/NC(=O)c2nnn(-c3nonc3N)c2C)c1 | i | i | i | i | i | i | nt | nt

Screening data: PubChem BioAssay, several laboratories
